High-throughput results deposited in PubChem BioAssay by Johns Hopkins Ion Channel Center.
KCNQ2 enhance: enhances the rat KCNQ2 potassium channel. B-score at 10 µM. O88943. actives 0.54% (n = 310,000). CHO-K1 KCNQ2, FluxOR thallium flux fluorescence; stronger effect = higher value;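 active = fluorescence ratio B-score at least 3 SD of library B-scores, with initial fluorescence B-score within 3 of them, cut at about 5.3 in these data; same plate scores as AID 2156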;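 note: B-score of peak minus minimum over baseline fluorescence ratio after K+ and Tl+ stimulus; positive B-score means potentiation of KCNQ2 with more thallium influx and brighter signal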
Target sequence (O88943 whole entry, looked up): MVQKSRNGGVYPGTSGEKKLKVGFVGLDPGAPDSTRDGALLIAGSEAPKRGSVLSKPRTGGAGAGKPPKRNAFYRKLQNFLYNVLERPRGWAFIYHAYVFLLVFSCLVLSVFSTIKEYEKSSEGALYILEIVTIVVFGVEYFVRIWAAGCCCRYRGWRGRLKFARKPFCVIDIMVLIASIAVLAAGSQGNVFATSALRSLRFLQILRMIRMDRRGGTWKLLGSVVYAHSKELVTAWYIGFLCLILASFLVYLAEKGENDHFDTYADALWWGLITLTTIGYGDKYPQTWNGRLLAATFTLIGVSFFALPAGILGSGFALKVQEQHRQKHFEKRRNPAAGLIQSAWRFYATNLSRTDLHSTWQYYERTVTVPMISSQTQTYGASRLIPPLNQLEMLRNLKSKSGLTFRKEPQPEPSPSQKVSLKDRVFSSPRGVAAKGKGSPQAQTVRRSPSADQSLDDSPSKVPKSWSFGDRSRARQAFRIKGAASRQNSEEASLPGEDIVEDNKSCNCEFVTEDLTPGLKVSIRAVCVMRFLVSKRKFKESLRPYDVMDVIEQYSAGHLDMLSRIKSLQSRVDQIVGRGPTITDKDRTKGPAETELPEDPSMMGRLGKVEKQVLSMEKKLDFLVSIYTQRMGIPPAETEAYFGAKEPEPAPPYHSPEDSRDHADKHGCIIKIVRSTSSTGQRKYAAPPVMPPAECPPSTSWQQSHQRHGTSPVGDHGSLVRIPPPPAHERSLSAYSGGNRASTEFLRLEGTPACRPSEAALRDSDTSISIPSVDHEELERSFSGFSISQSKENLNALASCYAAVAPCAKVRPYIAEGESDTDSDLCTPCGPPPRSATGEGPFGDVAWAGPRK
KCNQ2 block: blocks the rat KCNQ2 potassium channel; O88943; CHO-K1 KCNQ2, FluxOR thallium flux, 20 min; stronger effect = lower value; B-score at 10 µM; actives 1.1% (n = 310,000); AID 2156;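 active = fluorescence ratio B-score at most minus 3 library SDs, with starting brightness B-score within 2 library SDs, cut at about -5.5 in these data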
KCNQ2 block conf: rat KCNQ2 channel inhibition, confirmatory screen | shares compounds with KCNQ2 block | KCNQ2-expressing cells, thallium flux; stronger effect = lower value | actives 57% (n = 1,000) | activity change, negative = inhibition, % at 10 µM | AID 493025;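 note: 0% = vehicle wells and values are ratio percent relative to vehicle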
KCNQ1 spec: KCNQ2 inhibitor that also affects human KCNQ1 channel; shares compounds with KCNQ2 block; KCNQ1-expressing cells, FluxOR thallium flux fluorescence; stronger effect = lower value; activity change, negative = inhibition, % at 10 µM; actives 15% (n = 1,000); AID 493026;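 active = activity change at least 3 SD of negative controls below their mean in both duplicate wells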;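 note: CHO cells stably transfected with KCNQ1 and depolarized by potassium stimulus; peak minus minimum fluorescence over baseline after thallium addition; 0% = vehicle negative control and -100% = blank without thallium stimulus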
CHO Tl ctr: activity in parental CHO cells lacking KCNQ2 | shares compounds with KCNQ2 block | thallium flux counter-screen; stronger effect = lower value | activity change, % at 10 µM | actives 14% (n = 1,000);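 note: 0% = vehicle negative controls with stimulus buffer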
KCNQ2 inh confirm: blocks rat KCNQ2 current in automated patch clamp. shares compounds with KCNQ2 block. actives 49% (n = 550). AID 588531. KCNQ2-expressing cells. calls only at 10 µM
Starred values were filed as active, the others as inactive; i = inactive; · = no result shown; + = active, no number. Hits are enriched below; roughly 1.6% of the tested compounds scored in any of these assays. Unless noted, the rule behind the calls is not given here.

SMILES	KCNQ2 enhance	KCNQ2 block	KCNQ2 block conf	KCNQ1 spec	CHO Tl ctr	others
CS(=O)(=O)N(CCC#N)Cc1ccc(/C=C2\C(=O)Nc3ccccc32)o1	·	i	·	·	·
O=c1c(Cc2ccccc2)c(O)ccn1Cc1ccco1	0.67	i	·	·	·
Cc1ccccc1-c1nnc(SCc2ccc(F)cc2)o1	-9.12	-9.12*	i	i	i
CN(C)CCNC(=O)C1(O)c2cc(Br)ccc2NC(=O)N1c1ccc(Cl)cc1 (configuration not stated)	1.21	i	·	·	·
CC(=O)Nc1cccc(NC(=O)CCCC2CCCCC2)c1	1.89	i	·	·	·
CC(C)[C@H](NC(=O)c1ccco1)C(=O)NC12CC3CC(CC(C3)C1)C2	·	i	·	·	·
Cc1cc(C(c2ccc(C)o2)c2ccc(C)o2)c(O)c([N+](=O)[O-])c1	-8.88	-8.88*	i	i	i
CCN(CC)S(=O)(=O)c1ccc(OC)c(NC(=O)C(Cc2ccccc2)N2C(=O)c3ccccc3C2=O)c1 (configuration not stated)	0.73	i	·	·	·
CCOc1cc(C(c2c(C)[nH][nH]c2=O)c2c(C)[nH][nH]c2=O)ccc1OC(=O)c1cccc([N+](=O)[O-])c1	·	i	·	·	·
CCOc1ccc(N=C2NC(=O)CS2)cc1	·	i	·	·	·
COc1ccc(/C=C2/SC(=S)N(NS(=O)(=O)c3ccc(C)cc3)C2=O)cc1	5.12	i	·	·	·
Cc1cccc(N(C)S(=O)(=O)c2ccc(-c3cc(C)no3)s2)c1	-7.03	-7.03*	i	i	i
COc1ccc(C(C(=O)NC2CCCC2)N(Cc2ccc(C)cc2)C(=O)c2ccn[nH]2)cc1OC (configuration not stated)	0.84	i	·	·	·
CCOc1ccccc1C(=O)N/N=C/c1ccoc1	·	i	·	·	·
Cc1nn(C)c(C(=O)N/N=C/c2ccc(-c3ccccc3)cc2)c1Cl	·	i	·	·	·
Cc1ccc(C(=O)NCC(c2ccco2)N2CCc3ccccc3C2)cc1 (configuration not stated)	-6.69	-6.69*	i	i	i
CCCNC(=S)N1CCC(NC(=O)c2ccc(C)cc2)CC1	-7.28	-7.28*	·	·	·
O=C1CC(O)(C(F)F)Oc2ccc3ccccc3c21 (configuration not stated)	0.79	i	·	·	·
Cn1cnnc1SCC(=O)Nc1ccc(S(N)(=O)=O)cc1	·	i	·	·	·
CCC(=O)c1c(CC)c2n3c1CC[C@H]3CCC2	1.02	i	·	·	·
S=C(Nc1ccccc1)Nc1ccc(OCc2ccc(Cl)cc2Cl)cc1	·	i	·	·	·
COc1ccccc1NS(=O)(=O)c1cc(C(=O)N2CC(C)CC(C)C2)ccc1C (configuration not stated)	·	i	·	·	·
COc1ccc(-c2nc(=S)[nH][nH]2)cc1OC	·	i	·	·	·
O=C(NCC(O)CO)c1csc(Nc2cccc3ccccc23)n1 (configuration not stated)	0.43	i	·	·	·
CC1CCc2c(sc(NC(=O)c3ccco3)c2C(=O)O)C1 (configuration not stated)	1.58	i	·	·	·
SMILES	KCNQ2 enhance	KCNQ2 block	KCNQ2 block conf	KCNQ1 spec	CHO Tl ctr	others
c1ccc2cc(CSCc3nc4ccccc4[nH]3)ccc2c1	·	i	·	·	·
CCOC(=O)c1c(NC(=O)c2ccccc2C(=O)O)sc2c1CCC2	1.7	i	·	·	·
COc1ccc(S(=O)(=O)N2CCN(C(=O)C3CCCO3)CC2)cc1 (configuration not stated)	0.34	i	·	·	·
COc1ccc(-c2nc(=S)[nH][nH]2)cc1	-8.38	-8.38*	·	·	·
Cc1cc(C)c2nc(-c3cccc(Cl)c3)c(C)c(C(=O)N3CCOCC3)c2c1	-8.75	-8.75*	-28.0%*	i	i	KCNQ2 inh confirm=+
CC(C)CN(C(=O)COC(=O)CSc1ccccc1)c1c(N)n(Cc2ccccc2)c(=O)[nH]c1=O	2.13	i	·	·	·
CCOC(=O)C1CCCN(C(=O)c2cnn3c(C(F)(F)F)cc(-c4ccccc4)nc23)C1 (configuration not stated)	·	i	·	·	·
Cc1ccc(CSCC(=O)N(C)CC(=O)Nc2c(Cl)cccc2Cl)cc1	0.01	i	·	·	·
Cc1nc(-c2ccccn2)nc(N(C)c2ccccc2)c1Cl	0.77	i	·	·	·
Cc1ccc(S(=O)(=O)Nc2ccc(N=Nc3ccc(O)cc3)cc2)cc1	-8.69	-8.69*	i	i	i
CC1CCC(CN2C(Nc3ccccc3)=NC[C@@H]2C)CC1 (some centres not stated)	0.71	i	·	·	·
COc1cccc(NC(=O)COC(=O)Cc2ccc(Cl)cc2)c1	0.88	i	·	·	·
CC(=O)c1cccc(OCc2cc(C(=O)NC3CCN(Cc4ccccc4)CC3)no2)c1	6.32*	i	·	·	·
CCc1nc2ccccc2c(C(=O)Nc2cc(C)ccc2C)c1C	-7.46	-7.46*	i	i	i
Cc1ccc(S(=O)(=O)Nc2cc(Cl)c(O)cc2C)cc1	·	i	·	·	·
O=C(CCSc1ccc(Cl)c(Cl)c1)NC12CC3CC(CC(C3)C1)C2	-10.7	-10.7*	i	i	i
COc1ccccc1N1CCN(C(=O)CSc2nc(-c3ccccc3)cc(=O)[nH]2)CC1	·	i	·	·	·
Cc1ccc(-c2nn(-c3ccccc3)cc2CN(Cc2ccccc2)C(=O)c2ccco2)o1	-15.1	-15.1*	-47.0%*	-48.5%*	-49.5%*	KCNQ2 inh confirm=i
Cc1ccc(OCC(O)CNCc2ccccc2)cc1C (configuration not stated)	·	i	·	·	·
CCOC(=O)c1ccc(NC(=O)N2CCN(Cc3ccccc3)CC2)cc1	·	i	·	·	·
CCOC(=O)Cc1cc(OC)c(OC)cc1Cc1cc(OC)c(OC)cc1CC(=O)OCC	1.32	i	·	·	·
COc1ccccc1N(C)S(=O)(=O)c1ccc(C(=O)OCC(=O)N2CCC2)cc1	0.93	i	·	·	·
Cc1ccc(S(=O)(=O)N(CC(=O)NCCC2=CCCCC2)Cc2ccccc2F)cc1	-7	-7*	i	i	i
Cc1cc(CN2CCN(CCC#N)CC2)c(O)c(C2(C)CCCCC2)c1	-7.38	-7.38*	i	i	i
Cc1cc(C)n(CC(=O)NC2CCCc3c2cnn3-c2ccc(C)c(C)c2)n1 (configuration not stated)	1.1	i	·	·	·
SMILES	KCNQ2 enhance	KCNQ2 block	KCNQ2 block conf	KCNQ1 spec	CHO Tl ctr	others
CCOCCCn1c(SC(C(=O)Nc2cc(C)ccc2C)c2ccccc2)nnc1-c1ccc(Cl)cc1 (configuration not stated)	-9.58	-9.58*	-23.5%*	i	i	KCNQ2 inh confirm=+
CSCCC(NC(=O)c1ccccc1Cl)C(=O)N1CCN(c2ccccn2)CC1 (configuration not stated)	·	i	·	·	·
COCCN(Cc1ccccc1)C(=O)c1cc(-c2ccc(OC)c(OC)c2)nc2ccccc12	-8.92	-8.92*	-30.5%*	i	i	KCNQ2 inh confirm=+
COc1ccc(CCNCC(O)COc2ccc(Cl)cc2)cc1OC (configuration not stated)	1.43	i	·	·	·
O=C(CCSCCC(=O)NCc1cccs1)NCc1cccs1	0.86	i	·	·	·
COc1cc(CNCc2ccccc2)cc(Cl)c1OC	0.24	i	·	·	·
Cc1cc(Br)ccc1OCC(=O)N(Cc1nc(-c2ccccc2)no1)C(C)C	-5.95	-5.95*	·	·	·
CC12CCC(=O)N1C(C(=O)Nc1ccc(Cl)c(S(=O)(=O)N3CCCCC3)c1)CS2 (configuration not stated)	-6.08	-6.08*	·	·	·
COC(=O)CC1COc2ccccc2N1C(=O)c1ccc(C(C)(C)C)cc1 (configuration not stated)	-6.81	-6.81*	-29.0%*	i	i	KCNQ2 inh confirm=+
